Screening data as filed in PubChem BioAssay.
Only a selection was taken, and hits are over-represented in it overall.
TTR transcr act: TTR transcription activators in neuroblastoma reporter cells, primary screen, cell-based, luminescence, SH-SY5Y, TTR promoter Gaussia luciferase | activation, % at 16.7 µM | hit rate 1.3% among 92,000 | 100% = recombinant luciferase protein wells;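 active means activation above the mean of all tested compounds plus 3 SD, cut at about 9.5% in these data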;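 further: cells exposed to compounds for one day before reading; 0% = median of all test compound wells on the plate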
TTR inh HuH7: TTR promoter reporter inhibitors in hepatoma cells, counter-screen for TTR transcription activator project, cell-based, luminescence, HuH7 hepatoma; shares compounds with TTR transcr act; HuH7 TTR promoter-Gaussia luciferase reporter; inhibition, % at 16.7 µM; hit rate 4% among 1,100;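 active means average inhibition above the solvent-only control wells' mean plus 3 SD, cut at about 15% in these data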;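 further: 0% = cells with DMSO only and 100% = cells with inhibitor control FD; inhibitors lower well luminescence so higher value means more inhibition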
TTR up confirm: TTR transcription activators, retest, confirmation, cell-based, luminescence, SH-SY5Y, triplicate; shares compounds with TTR transcr act; SHSY5Y TTR promoter Gaussia luciferase; 100% = purified Lucia enzyme wells, no cells; activation, % at 16.7 µM; 1,100 tested, under 10 active; AID 1117280, 2014;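 active means mean activation above a set limit taken from the earlier primary screen, cut at about 11% in these data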;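 further: 0% = DMSO-treated cells and 100% = recombinant Lucia luciferase without cells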
* = called active by the depositor.

SMILES | TTR transcr act | others
NC(=O)C(NC(=O)OCc1ccccc1)c1ccccc1 (configuration not stated) | -2
COc1ccccc1N(CC(=O)NCC1CCCO1)C(=O)CNS(=O)(=O)c1ccc(C)cc1 (configuration not stated) | 13* | TTR inh HuH7=-9;TTR up confirm=1
CN(Cc1cccc(F)c1)C(=O)c1ccc(S(=O)(=O)N2CCCCCC2)cc1 | -2
O=C(CN(C(=O)CNS(=O)(=O)c1ccc(F)cc1)c1cccc(F)c1)NCC1CCCO1 (configuration not stated) | -1
Cc1ccc(S(=O)(=O)N(C)C)cc1NC(=O)c1cccs1 | 1
COc1cccc(C(=O)NOCc2ccc(C)cc2)c1OC | 9.7* | TTR inh HuH7=-7;TTR up confirm=-1
COc1ccc(C(O)c2nc(-c3cccc(CO)c3)cs2)cc1 (configuration not stated) | 0
COC(=O)CCN1CCC2CC1c1cc(Cl)ccc12 (configuration not stated) | -1
CN1C(=O)CSc2ccc(NC(=O)N3CCc4ccccc43)cc21 | -4
CC(C)C(=O)Nc1cccc(-c2nc3ccccc3o2)c1 | -1
C[C@]12CC[C@H](O)CC1=C[C@H](O)C1C2CC[C@@]2(C)C1CC[C@@]2(O)C#Cc1ccc(CN)cc1 (some centres not stated) | 12* | TTR inh HuH7=1;TTR up confirm=0
COc1ccc(-c2cc(C(F)(F)F)n3nc(C(=O)N4CCOCC4)nc3n2)cc1 | 3
COc1cc2c(C#Cc3cccnc3)c(-c3ccsc3)oc(=O)c2cc1OC | 0
O=C(NCCN1CCOCC1)c1cc(-c2ccco2)on1 | 3
CCC(C)CCN1C(N(C)C)=NC[C@@H]1CC(C)C (some centres not stated) | 12* | TTR inh HuH7=-3;TTR up confirm=-1
CSc1ncnc2c1ncn2CCCNCc1ccc2c(c1)OCO2 | 7
CCC[C@H]1[C@H](N)CC[C@@]23CCCN2C(=O)CCC[C@@H]13 | 0
CC(=O)c1cnc2nc(C)nn2c1C | 1
O=S(=O)(Nc1cccc2ccccc12)c1cccc2nonc12 | -1
Cc1ccc(F)cc1C(=O)N1CCCC(c2cc(C(=O)Nc3ccccc3)no2)C1 (configuration not stated) | -4
COc1cc(OC)c(NC(=O)c2cccc(F)c2)cc1Cl | -2
C[C@H]1CCC(=O)N([C@H](COc2ccccc2)Cc2ccccc2)CC1 | 14* | TTR inh HuH7=-5;TTR up confirm=0
COc1ccc(-c2[nH]c(-c3ccc(SC)cc3)nc2SCC(=O)Nc2nccs2)cc1 | -1
NC(=O)c1ccccc1N/C=C1\CCCCC1=O | 1
O=C(Nc1ccc2c(c1)OCO2)c1cncc(Br)c1 | 11* | TTR inh HuH7=-3;TTR up confirm=0
SMILES | TTR transcr act | others
O=C1CCCN2N=C(SCC(=O)Nc3ccc([N+](=O)[O-])cc3)SC2=N1 | 32* | TTR inh HuH7=-10;TTR up confirm=-1
CCCCn1nnnc1C1(C)CCC(=O)N1CC1CCCCC1 (configuration not stated) | 5
COc1cccc(C(=O)N2CCC[C@H]2C(=O)N2CCC[C@H]2C(=O)N[C@H](C)c2ccccc2)c1 | -1
O=C(Nc1nccs1)c1ccc2c(c1)OCO2 | 0
O=C(CC1CC2CCC1C2)NCc1cccs1 (configuration not stated) | 18* | TTR inh HuH7=-10;TTR up confirm=1
COc1cc(CNc2cccc3c2S(=O)(=O)N([C@H](C)c2ccccc2)C[C@@H](COCc2ccccc2)O3)cc(OC)c1OC | 0
CC(=O)Nc1ncc(Sc2ccc([N+](=O)[O-])cc2)s1 | 2
CC1(c2ccccc2)NC(=O)N(CC(=O)N(c2ccccc2)C2CCS(=O)(=O)C2)C1=O (configuration not stated) | 14* | TTR inh HuH7=-17;TTR up confirm=2
COc1ccc(CN2C(=O)C(CC(=O)NC3CC3)CC(C(=O)N3CCOCC3)=C2C)cc1 (configuration not stated) | 2
CCOC1=C2[C@@H](CN(S(=O)(=O)c3ccc(C)cc3)[C@H]2c2cccc3ccccc23)[C@H]2C(=O)N(c3ccccc3)C(=O)[C@H]2C1 | -2
C[C@H](NC(=O)[C@H]1N2C(=O)c3ccccc3C2SC1(C)C)C(=O)N1CCCCC1 (some centres not stated) | 5
O=C(CSC(=S)N1CCCC1)c1ccccc1 | 0
CN1C(=O)C(=O)N2C(=C[C@]3(c4c[nH]c5ccccc45)c4ccccc4N[C@H]23)C1=O | 1
COc1cccc(CSc2nc3cc4c(cc3cc2C)OCCO4)c1 | 18* | TTR inh HuH7=-11;TTR up confirm=0
COc1ccc(C(C)(NC(C)=O)c2nc(-c3cc(F)cc(F)c3)cs2)cc1 (configuration not stated) | -2
CCN(CC)C(=O)[C@H]1C[C@H](CC(=O)NCCCOC)C(=O)N2CCc3c([nH]c4cc(CCC(=O)N(C)C)ccc34)[C@]12C | 0
Fc1ccc(NC(=S)N2CCN(c3ccccn3)CC2)cc1Cl | -2
COC(=O)CSc1nc2cc3c(cc2cc1C)OCO3 | 0
Cc1c(OCC(=O)C(C)(C)C)ccc2c3c(c(=O)oc12)CCCC3 | -2
Cc1ccc(Nc2n[nH]c(=S)s2)cc1F | 4
COc1cc(NC(=O)c2ccccc2F)ccc1NC(=O)c1cc2ccccc2o1 | 1
Clc1ccc2nc(CNc3nc(N4CCOCC4)nc4c3ncn4-c3ccsc3)[nH]c2c1 | 9
N#CC(Cc1ccccc1)(Cc1ccccc1)C(=O)NN | 1
CC(C)CC(NC(=O)C(Cc1ccc(OCc2ccccc2)cc1)NC(=O)OC(C)(C)C)C(N)=O (configuration not stated) | -3
O=C(CO/N=C/c1c(Cl)cccc1Cl)NNC(=O)c1ccc(Cl)cc1 | 11* | TTR inh HuH7=-16;TTR up confirm=0
SMILES | TTR transcr act | others
Cc1ccc(C)c(N2CCN(C3CCCC(C)C3)CC2)c1 (configuration not stated) | -1
Cc1nc2ccc(Br)cn2c1C(=O)N/N=C\c1ccccc1Cl | -1
C[C@@H]1CN([C@H](C)CO)C(=O)CCCn2nncc2CO[C@H]1CN(C)S(=O)(=O)c1ccccc1 | 1
CCN(CC)S(=O)(=O)c1ccc2c(c1)nc(SC(C)C(=O)NCC1CCCO1)n2CC (configuration not stated) | 2
CCOC(=O)N1CCC(NC(=O)c2cc(C(=O)Nc3cccc(C(F)(F)F)c3)ccc2CO)CC1 | -2
CN(C)c1cc2c(cc1NS(=O)(=O)c1ccccc1)n(C)c(=O)n2C | 1
O=S1(=O)CCOC[C@H](c2ccccc2)N1Cc1cccc(F)c1 | 13* | TTR inh HuH7=0;TTR up confirm=0
CC(C)[C@H]1/C(=C/C2CC2)N2C(=O)C[C@H](c3cccc(C(F)(F)F)c3)N=C2N1Cc1ccc2c(c1)OCO2 | 0
CC(C)(C)c1csc(CS(=O)(=O)c2ccccn2)n1 | 0
COC(=O)[C@]12C[C@H](CC(=O)NCC34CC5CC(CC(C5)C3)C4)C(=O)N(CCc3ccc(OC)c(OC)c3)C1=C[C@H](C(C)C)O[C@@H]2C1CC1 | 4
CC(C)C(=O)Nc1cccc(-c2nc3ncccc3o2)c1 | 15* | TTR inh HuH7=9;TTR up confirm=-1
CC(C)NC(=O)N(C)C[C@@H]1Oc2c(NC(=O)Nc3ccccc3)cccc2C(=O)N([C@H](C)CO)C[C@H]1C | -2
C[C@@H]1C(=O)O[C@@H]2CC34[C@H]5C[C@@H](C(C)(C)C)C36[C@H](OC(=O)[C@@H]6O)OC4(C(=O)O5)[C@@]12O (some centres not stated) | 23* | TTR inh HuH7=-7;TTR up confirm=2
O=C(NCc1cccc(Cl)c1)c1ccc(CS(=O)Cc2ccc(Cl)cc2)o1 (configuration not stated) | -2
OCC1CCCN(C(=S)NCCc2ccccc2)C1 (configuration not stated) | 2
